Our source for the outcome values is PubChem BioAssay AID488835 (Broad Institute, 2010).

SMILES strings stand for the structures. In all, about 1,400 compounds went through this assay and about 140 (10%) were called active.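 How the source made its calls: active means Half-maximal inhibitory dose from the fit at or below ten times the top valid tested dose; inconclusive means Invalid fit, or flat curve showing 30 to 70% inhibition; inactive means the rest.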 Only a sample is shown. Results with a measured potency or affinity are listed apart.

In this assay the target is Lysine-specific demethylase 4C (Homo sapiens) (UniProt Q9H3R0). Kind of assay: inhibition of JMJD2C H3K9me3 demethylation – biochemical, DELFIA europium, cherry-picked samples, dose response (AID 488835).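 Further: signal is the H3K9me2 demethylation product detected by a dimethyl-specific antibody.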 The conditions noted are these: GST-JMJD2C(1-420); series mostly up to 6 µM.
Sequence of Lysine-specific demethylase 4C (Homo sapiens) (Q9H3R0 1-420 limits assumed): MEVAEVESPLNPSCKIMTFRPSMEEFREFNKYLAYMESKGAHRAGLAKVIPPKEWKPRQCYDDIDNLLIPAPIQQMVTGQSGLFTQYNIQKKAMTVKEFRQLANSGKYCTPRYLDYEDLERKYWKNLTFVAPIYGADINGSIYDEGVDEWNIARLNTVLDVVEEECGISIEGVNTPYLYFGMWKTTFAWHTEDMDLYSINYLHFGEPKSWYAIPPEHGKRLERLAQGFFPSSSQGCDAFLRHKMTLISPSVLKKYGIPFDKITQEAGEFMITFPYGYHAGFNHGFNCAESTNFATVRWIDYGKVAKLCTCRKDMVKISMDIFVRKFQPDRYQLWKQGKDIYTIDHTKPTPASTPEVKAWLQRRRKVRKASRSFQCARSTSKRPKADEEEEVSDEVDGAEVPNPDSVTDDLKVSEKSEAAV
`CCOc1ccc(N2CC(C(=O)Nc3nnc(Cc4ccc(OC)cc4)s3)CC2=O)cc1` (stereo not drawn): the compound was classed as inactive.

Consider `CCCCN1CC[C@H]2C=CC[C@@H](C(=O)Nc3ccc(OC)cc3)[C@H]2C1=O`, for which the call was inactive.

Consider `O=S(=O)(Nc1ccccc1)c1ccc(NS(=O)(=O)c2c(F)cccc2F)cc1`, for which the result was inactive.

For the compound `C[C@H](CO)N1C[C@H](C)[C@@H](CN(C)C(=O)Nc2ccc(C(F)(F)F)cc2)Oc2c(NC(=O)Nc3ccc4c(c3)OCO4)cccc2C1=O`, the result was inactive.

On to `COc1cc(/C=N/N2C(=O)C3C4c5ccccc5C(c5ccccc54)C3C2=O)ccc1O` (stereo not drawn), for which the call was inactive.

In the case of `COc1ccc(/C=N/Nc2ncnc(Cl)c2N)cc1OC`, the result was inactive.

With `COc1cc(/C=N/Nc2ccccc2)ccc1OC(=O)c1cccs1`, the outcome was inactive.

As to `O=C(O)CCCC(=O)Nc1ccc(C(=O)NCc2cccnc2)cc1`, the compound was called inactive.

With `N#CCN1CCC(c2cc(-c3ccco3)n[nH]2)CC1`, the result was inactive.

For `CS(=O)(=O)N(CC(=O)O)c1cc(Cl)cc(Cl)c1`, the compound was classed as inactive.

As to `COc1ccc(N2CCN(C(=O)CSc3nnc(-c4ccco4)n3C)CC2)cc1`, the call was inactive.

Turning to `C[C@H](CO)N1C[C@H](C)[C@@H](CN(C)C(=O)Nc2ccccc2)Oc2c(NC(=O)c3ccncc3)cccc2C1=O`, the compound was classed as inactive.

Consider `Cc1cccc2sc(NNC(=O)c3cc(=O)c4ccccc4o3)nc12`, for which the result was inactive.

On to `CN1N=C(C(F)(F)F)CC1=O`, for which the outcome was inactive.

Turning to `CSC1=NCCN1C(=O)c1cccc(C(F)(F)F)c1`, the result was inactive.

As for `Cn1c(=O)c(-c2ccccc2)nn2c3ccccc3nc12`, the outcome was inactive.

Regarding `Cc1ccc(Nc2c(-c3ccccn3)nc3cc(C)ccn23)cc1`, the call was inactive.

Regarding `CCOC(=O)N1CCC2(CC1)C(C#N)=C(N)OC1=C2C(=O)CC(C)(C)C1`, the outcome was inactive.

Turning to `C[C@H](CO)N1C[C@H](C)[C@@H](CN(C)Cc2ccc(C(=O)O)cc2)Oc2c(NC(=O)c3ccncc3)cccc2C1=O`, the compound was called inactive.

Turning to `O=C(O)Cn1cc(/C=C2/SC(=O)N(CC(=O)N3CCCCCC3)C2=O)c2ccccc21`, the result was inactive.

Take `O=C(O)CCC(=O)Nc1nc2nc(-c3ccccc3)cc(-c3ccccc3)n2n1`: the compound was called inactive.

Consider `CCN(C[C@H]1N[C@@](C)(C(=O)OC)[C@H]2C(=O)N(Cc3ccccc3)C(=O)[C@@H]12)C(=O)Nc1ccc(F)cc1`, for which the compound was classed as inactive.

On to `Cc1cc(N2C(=O)C(=O)/C(=C(/O)c3ccc(F)cc3)C2c2cccc(Br)c2)no1` (stereo not drawn), for which the outcome was inactive.

Take `COc1cccc(/C=C/C(=O)NCCc2ccc(OC)c(OC)c2)c1`: the result was inactive.

As for `CCc1ccc(-c2cc(C)no2)cc1S(=O)(=O)NCCc1ccc(OC)c(OC)c1`, the outcome was inactive.

In the case of `Cc1ccccc1NS(=O)(=O)c1ccc(C(=O)NCC(c2ccco2)N(C)C)cc1` (stereo not drawn), the result was inactive.

With `COc1ccccc1/C=C/C(=O)Nc1ccc(N2CCOCC2)cc1`, the compound was called inactive.

For `Cc1cc(C)c2cc(C#N)c(SCC(=O)Nc3ccc4c(c3)OCO4)nc2c1`, the outcome was inactive.

With `O=C(/C=C\Nc1ccc(Cl)cn1)c1ccc(Br)cc1`, the compound was classed as inactive.

Consider `CCCNC1=C(N(C(C)=O)c2cccc(F)c2)C(=O)c2ccccc2C1=O`, for which the result was inactive.

For `C#CCOCCOCCOCCNc1nc(N2CCN(C(=O)[C@H](CCCN=C(N)N)n3cc(C(N)[C@@H](C)CC)nn3)CC2)nc(N2CCN(C(=O)[C@H](CCC(=O)O)n3cc([C@@H](N)[C@H](C)CC)nn3)CC2)n1` (stereo partly drawn), the compound was classed as inactive.

As to `C#CCOCCOCCOCCNc1nc(N2CCN(C(=O)[C@H](CCC(=O)O)n3cc(CN)nn3)CC2)nc(N2CCN(C(=O)[C@H](CCCN=C(N)N)n3cc(C(N)[C@@H](C)CC)nn3)CC2)n1` (stereo partly drawn), the compound was called inactive.

For the compound `C#CCOCCOCCOCCNc1nc(N2CCN(C(=O)[C@H](CCCN=C(N)N)n3cc(C(N)[C@H](C)CC)nn3)CC2)nc(N2CCN(C(=O)[C@H](CC(N)=O)n3cc(C(N)[C@@H](C)CC)nn3)CC2)n1` (stereo partly drawn), the result was inactive.

With `C#CCOCCOCCOCCNc1nc(N2CCOCC2)nc(N2CCN(C(=O)[C@H](CCCN=C(N)N)n3cc(C(N)[C@@H](C)CC)nn3)CC2)n1` (stereo partly drawn), the result was inactive.

Consider `Oc1cc2ccccc2cc1-c1nnc2n1-c1ccccc1SC2`, for which the compound was classed as inactive.

Turning to `CC(=O)Nc1sc2c(c1CN1CCN(C)CC1)CCCC2`, the outcome was inactive.

With `COc1ccc(S(=O)(=O)N2CC(O)CC2C(=O)OCc2nc3sc(C)c(C)c3c(=O)[nH]2)cc1` (stereo not drawn), the outcome was inactive.

For `CC1CCN(C(=O)CSc2nnc(CNC(=O)c3c(F)cccc3F)o2)CC1`, the call was inactive.

For `CNC(=O)c1sccc1-n1cccc1`, the result was inactive.

Take `CCOC(=O)C1(C)NC(c2cccs2)C2C(=O)N(c3ccc(OC)cc3)C(=O)C21` (stereo not drawn): the outcome was inactive.

For the compound `Cc1ccccc1CNc1nnnn1C`, the outcome was inactive.

With `Oc1ccc(Br)cc1/C=N/Nc1nc(N2CCCCC2)nc(N2CCOCC2)n1`, the call was inactive.

On to `O=C(N/N=C/c1ccc(O)cc1)c1cncc(Br)c1`, for which the result was inactive.

As to `CN1CCC[C@H]1CCNC(=O)c1c(-c2ccsc2)sc2ccccc12`, the compound was called inactive.

Regarding `Cn1c(=O)c2[nH]c(N3CCN(c4cccc(O)c4)CC3)nc2n(C)c1=O`, the outcome was inactive.

With `CC(OC(=O)CN1C(=O)COc2ccccc21)C(=O)NCc1ccc(F)cc1` (stereo not drawn), the result was inactive.

Turning to `Cc1ccc(C(C)C)c(Oc2nnnn2-c2ccccc2)c1`, the result was inactive.

Turning to `O=C(c1cc2c(s1)CCC2)N1C(=O)c2ccccc2S1(=O)=O`, the compound was classed as inactive.

Consider `O=C(Cn1cncn1)NCc1cc(F)ccc1F`, for which the result was inactive.

For `C[C@H]1CN([C@@H](C)CO)C(=O)c2cccc(NC(=O)C3CC3)c2O[C@H]1CN(C)Cc1ccncc1`, the outcome was inactive.

Regarding `C[C@H](CO)N1C[C@H](C)[C@@H](CN(C)CC2CCCCC2)Oc2c(NC(=O)C3CC3)cccc2C1=O`, the call was inactive.

Turning to `C[C@H](CO)N1C[C@H](C)[C@@H](CN(C)S(=O)(=O)c2cccs2)Oc2c(NC(=O)CCC(F)(F)F)cccc2C1=O`, the compound was classed as inactive.

With `Cc1ccc(NC(=O)COC(=O)CCc2c[nH]c(=O)[nH]2)cc1`, the compound was classed as inactive.

In the case of `COc1cc([N+](=O)[O-])ccc1NC(=O)CSc1nccn1C`, the outcome was inactive.

Regarding `COc1ccc(OC)c(/C=C2\SC(=S)N(Cc3cccnc3)C2=O)c1`, the compound was classed as inactive.

As to `O=C(N1CCN(c2ccccc2)CC1)C12CC3CC(CC(C3)C1)C2`, the result was inactive.

As for `CSc1nsc(SCC(=O)Nc2c(C)n(C)n(-c3ccccc3)c2=O)n1`, the compound was called inactive.

For the compound `O=C(NNC(=O)c1ccc(SCC2CCCO2)c([N+](=O)[O-])c1)c1ccc(Cl)c([N+](=O)[O-])c1` (stereo not drawn), the call was inactive.
